From PubChem BioAssay (EPA / NIEHS)
Results filed as inconclusive are left out. Activity calls are given as the source filed them. The calls were made as follows: active = hit-call score of the fitted dose curve at least 0.9, where 1 is the maximum; inconclusive = response in the unintended direction; inactive = score below 0.9.

biological target: Glucocorticoid receptor (Homo sapiens) (UniProt P04150); assay: ATG_GR_TRANS: Attagene TRANS-FACTORIAL HepG2 Assay for human Glucocorticoid Receptor (GR) (AID 2282978); conditions: HepG2 Attagene TRANS GR reporter, mRNA transcription;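 also: activators score as hits since higher reporter transcript over DMSO is fitted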
Procedure, shortened: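 Reporter transcript levels, detected by fluorescence after RT-PCR and capillary electrophoresis, served as the endpoint. HepG2 cells bearing transfected GAL4-UAS reporters responsive to NR-GAL4 chimeras were incubated with compound 24 h; DMSO defined baseline.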

Glucocorticoid receptor (Homo sapiens), sequence (P04150 whole entry, looked up, the tested form may be a part): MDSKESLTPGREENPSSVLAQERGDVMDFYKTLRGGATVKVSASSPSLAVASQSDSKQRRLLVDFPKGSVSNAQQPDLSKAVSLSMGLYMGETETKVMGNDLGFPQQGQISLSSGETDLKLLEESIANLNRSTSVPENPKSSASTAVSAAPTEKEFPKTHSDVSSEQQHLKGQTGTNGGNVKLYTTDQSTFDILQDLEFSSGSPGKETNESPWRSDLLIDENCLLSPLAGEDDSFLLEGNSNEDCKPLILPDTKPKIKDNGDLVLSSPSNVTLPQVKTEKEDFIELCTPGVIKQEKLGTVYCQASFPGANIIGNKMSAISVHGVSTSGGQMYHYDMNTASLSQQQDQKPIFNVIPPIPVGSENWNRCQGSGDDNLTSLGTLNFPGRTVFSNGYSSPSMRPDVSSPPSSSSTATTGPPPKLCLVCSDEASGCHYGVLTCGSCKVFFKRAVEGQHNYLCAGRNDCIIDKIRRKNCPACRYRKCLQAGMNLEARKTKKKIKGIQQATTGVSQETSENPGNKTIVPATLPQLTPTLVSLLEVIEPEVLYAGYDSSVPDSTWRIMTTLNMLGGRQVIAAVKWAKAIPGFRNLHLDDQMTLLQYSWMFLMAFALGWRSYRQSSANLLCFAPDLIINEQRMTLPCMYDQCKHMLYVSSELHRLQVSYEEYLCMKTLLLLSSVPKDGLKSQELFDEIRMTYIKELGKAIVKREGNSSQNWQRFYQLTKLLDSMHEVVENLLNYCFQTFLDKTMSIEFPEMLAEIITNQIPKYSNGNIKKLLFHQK

Row | SMILES | outcome
1 | OC(CCl)CCl | inactive
2 | CCCCCCCCN(C)C | inactive
3 | CCCC(CCC)C(=O)O | inactive
4 | OCCNCCO | inactive
5 | CC[C@H](C)C(=O)O[C@H]1C[C@H](O)C=C2C=C[C@H](C)[C@H](CC[C@@H](O)C[C@@H](O)CC(=O)O)[C@H]21 | inactive
6 | c1ccc(C(O[C@@H]2CCCN(CCc3ccc4c(c3)OCO4)C2)c2ccccc2)cc1 | inactive
7 | NNC(=O)c1ccncc1 | inactive
8 | O=c1[nH]cnc2c1ncn2[C@H]1CC[C@@H](CO)O1 | inactive
9 | c1ccc2cc3ccccc3cc2c1 | inactive
10 | CCCCCOC(C)=O | inactive
11 | OC(Cn1cncn1)(Cn1cncn1)c1ccc(F)cc1F | inactive
12 | CCc1cccc(CC)c1N | inactive
13 | CCn1nc(C)c2c1C(=O)NCC(c1ccc(O)cc1)=N2 | inactive
14 | CCCc1ccccc1 | inactive
15 | O=C(O)c1cccc(C[C@@H]2COc3ccc(OCc4nc5cc(F)ccc5s4)cc3[C@@H]2O)c1 | inactive
16 | NC(=O)NN=Cc1ccc([N+](=O)[O-])o1 | inactive
17 | O=C1CN(N=Cc2ccc([N+](=O)[O-])o2)C(=O)N1 | inactive
18 | OCCOCCOCCO | inactive
19 | CCCCC(CC)C(=O)OCCOCCOCCOC(=O)C(CC)CCCC (configuration not stated) | inactive

biological target: Bile acid receptor (Homo sapiens) (UniProt Q96RI1); assay: ATG_FXR_TRANS: Attagene TRANS-FACTORIAL HepG2 Assay for Farnesoid X Receptor (FXR) (AID 2282979); conditions: HepG2 Attagene TRANS FXR-GAL4 reporter transcription;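 also: hits raise reporter mRNA above DMSO so AC50 marks FXR activation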
Procedure, shortened: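 HepG2 cells transiently transfected with reporter constructs in which a chimeric FXR-GAL4 protein drives a GAL4-UAS reporter; 24 h compound exposure. Reporter mRNA measured by RT-PCR, FAM labelling, HpaI digestion and capillary electrophoresis; gain-of-signal versus DMSO.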

Bile acid receptor (Homo sapiens), sequence (Q96RI1 whole entry, looked up, the tested form may be a part): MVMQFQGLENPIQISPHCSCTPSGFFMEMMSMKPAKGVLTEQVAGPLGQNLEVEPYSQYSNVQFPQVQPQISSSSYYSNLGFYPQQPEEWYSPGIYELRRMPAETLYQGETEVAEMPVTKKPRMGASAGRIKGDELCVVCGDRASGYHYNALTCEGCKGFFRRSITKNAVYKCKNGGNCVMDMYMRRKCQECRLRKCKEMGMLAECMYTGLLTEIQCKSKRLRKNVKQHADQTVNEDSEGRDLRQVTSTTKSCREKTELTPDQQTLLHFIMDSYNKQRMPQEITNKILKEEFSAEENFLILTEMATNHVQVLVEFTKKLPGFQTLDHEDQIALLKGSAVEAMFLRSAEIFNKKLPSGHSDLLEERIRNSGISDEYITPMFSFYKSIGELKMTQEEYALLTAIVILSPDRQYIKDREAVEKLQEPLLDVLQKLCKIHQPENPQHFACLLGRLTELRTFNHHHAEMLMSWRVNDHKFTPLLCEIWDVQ

Row | SMILES | outcome
20 | CC(C)CCCCCCOC(=O)C1CCCCC1C(=O)OCCCCCCC(C)C (configuration not stated) | inactive
21 | OCc1c[nH]c2ccccc12 | inactive
22 | Cc1nccn1-c1ccc(Sc2cccc(C3(C(N)=O)CCOCC3)c2)cc1 | inactive
23 | CC(C)C(=O)Nc1ccc([N+](=O)[O-])c(C(F)(F)F)c1 | inactive
24 | COCc1nnc(-c2ccc[n+]([O-])c2)n1-c1c(Cl)c(Cl)cc2[nH]c(=O)c(=O)[nH]c12 | inactive
25 | FC(F)C(F)(F)COCC1CO1 (configuration not stated) | inactive
26 | Cc1ncc([C@@H](CCCCCCc2ccc3c(n2)NCCC3)CC(=O)O)cn1 | inactive
27 | CCCCCCCCCCCCCCCCOS(=O)(=O)O | inactive
28 | O=C(O)c1ccc2c(c1)nc(C(=O)NC1CCN(C3CC3)CC1)n2Cc1cc(-c2ccc(Cl)s2)on1 | inactive

biological target: Oxysterols receptor LXR-alpha (Homo sapiens) (UniProt Q13133); assay: ATG_LXRa_TRANS: Attagene TRANS-FACTORIAL HepG2 Assay for human Liver X Receptor alpha (LXRa) (AID 2282980); conditions: HepG2 Attagene TRANS reporter, LXRa transactivation
Procedure, shortened: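 HepG2 cells were transiently transfected with multiplexed reporter units driven by chimeric LXRa–GAL4 fusion proteins, then dosed for 24 h. Reporter mRNA was quantified by RT-PCR, fluorescent labelling and capillary electrophoresis; gain of signal fitted against DMSO baseline.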

Oxysterols receptor LXR-alpha (Homo sapiens), sequence (Q13133 whole entry, looked up, the tested form may be a part): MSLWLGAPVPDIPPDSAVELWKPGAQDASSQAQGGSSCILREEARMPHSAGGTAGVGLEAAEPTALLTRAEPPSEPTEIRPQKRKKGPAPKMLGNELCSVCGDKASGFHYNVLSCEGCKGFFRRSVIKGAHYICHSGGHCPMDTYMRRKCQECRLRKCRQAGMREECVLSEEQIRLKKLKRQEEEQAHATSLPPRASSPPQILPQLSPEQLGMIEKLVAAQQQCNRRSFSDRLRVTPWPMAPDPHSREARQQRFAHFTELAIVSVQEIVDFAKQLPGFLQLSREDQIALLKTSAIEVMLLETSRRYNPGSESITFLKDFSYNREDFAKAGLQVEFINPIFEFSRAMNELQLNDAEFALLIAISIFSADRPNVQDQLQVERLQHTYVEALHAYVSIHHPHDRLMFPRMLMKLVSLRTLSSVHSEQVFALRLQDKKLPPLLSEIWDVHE

Row | SMILES | outcome
29 | OCc1c[nH]c2ccccc12 | inactive
30 | CC(C)C(=O)Nc1ccc([N+](=O)[O-])c(C(F)(F)F)c1 | inactive
31 | FC(F)C(F)(F)COCC1CO1 (configuration not stated) | inactive
32 | Cc1ncc([C@@H](CCCCCCc2ccc3c(n2)NCCC3)CC(=O)O)cn1 | inactive

biological target: Oxysterols receptor LXR-beta (Homo sapiens) (UniProt P55055); assay: ATG_LXRb_TRANS: Attagene TRANS-FACTORIAL HepG2 Assay for human Liver X Receptor beta (LXRb) (AID 2282981); conditions: HepG2 Attagene TRANS GAL4-LXRb reporter, mRNA
Procedure, shortened: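 Transient transfection HepG2 (multiplexed RTUs, GAL4-UAS); NR-Gal4 chimera; 24 h exposure; RNA → RT-PCR → 6-FAM primer extension → HpaI → CE; increase vs DMSO.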

Oxysterols receptor LXR-beta (Homo sapiens), sequence (P55055 whole entry, looked up, the tested form may be a part): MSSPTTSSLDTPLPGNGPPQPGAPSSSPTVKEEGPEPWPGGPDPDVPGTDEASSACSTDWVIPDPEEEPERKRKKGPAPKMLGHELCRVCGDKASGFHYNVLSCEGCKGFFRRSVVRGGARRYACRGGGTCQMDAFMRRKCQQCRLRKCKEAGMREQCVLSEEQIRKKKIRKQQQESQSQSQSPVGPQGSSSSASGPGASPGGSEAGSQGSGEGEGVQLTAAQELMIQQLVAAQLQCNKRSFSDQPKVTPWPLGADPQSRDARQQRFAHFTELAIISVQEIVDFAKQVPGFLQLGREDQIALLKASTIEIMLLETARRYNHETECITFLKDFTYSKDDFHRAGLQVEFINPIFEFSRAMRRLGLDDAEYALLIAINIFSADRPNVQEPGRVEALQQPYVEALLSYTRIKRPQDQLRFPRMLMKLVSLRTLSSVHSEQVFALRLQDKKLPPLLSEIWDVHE

Row | SMILES | outcome
33 | OC(CCl)CCl | inactive
34 | CCCCCCCCN(C)C | inactive
35 | CC[C@H](C)C(=O)O[C@H]1C[C@H](O)C=C2C=C[C@H](C)[C@H](CC[C@@H](O)C[C@@H](O)CC(=O)O)[C@H]21 | inactive
36 | CC(C)CCCCCCOC(=O)C1CCCCC1C(=O)OCCCCCCC(C)C (configuration not stated) | inactive
37 | NNC(=O)c1ccncc1 | inactive
38 | O=c1[nH]cnc2c1ncn2[C@H]1CC[C@@H](CO)O1 | inactive
39 | OCc1c[nH]c2ccccc12 | inactive
40 | Cc1nccn1-c1ccc(Sc2cccc(C3(C(N)=O)CCOCC3)c2)cc1 | inactive
41 | CC(C)C(=O)Nc1ccc([N+](=O)[O-])c(C(F)(F)F)c1 | inactive
42 | OC(Cn1cncn1)(Cn1cncn1)c1ccc(F)cc1F | inactive
43 | CCn1nc(C)c2c1C(=O)NCC(c1ccc(O)cc1)=N2 | inactive
44 | Cc1ncc([C@@H](CCCCCCc2ccc3c(n2)NCCC3)CC(=O)O)cn1 | inactive
45 | CCCCCCCCCCCCCCCCOS(=O)(=O)O | inactive

biological target: Hepatocyte nuclear factor 4-alpha (Homo sapiens) (UniProt P41235); assay: ATG_HNF4a_TRANS: Attagene TRANS-FACTORIAL HepG2 Assay for human Hepatocyte Nuclear Factor 4 alpha (HNF4a) (AID 2282982); conditions: HepG2 HNF4a transactivation reporter, mRNA readout
Procedure, shortened: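 Readout is fluorescent reporter-transcript fragments resolved by capillary electrophoresis after RT-PCR from HepG2 cells dosed for 24 h. Cells carried transfected GAL4-UAS reporter constructs measuring exogenous NR-GAL4 chimera activity; DMSO served as baseline.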

Hepatocyte nuclear factor 4-alpha (Homo sapiens), sequence (P41235 whole entry, looked up, the tested form may be a part): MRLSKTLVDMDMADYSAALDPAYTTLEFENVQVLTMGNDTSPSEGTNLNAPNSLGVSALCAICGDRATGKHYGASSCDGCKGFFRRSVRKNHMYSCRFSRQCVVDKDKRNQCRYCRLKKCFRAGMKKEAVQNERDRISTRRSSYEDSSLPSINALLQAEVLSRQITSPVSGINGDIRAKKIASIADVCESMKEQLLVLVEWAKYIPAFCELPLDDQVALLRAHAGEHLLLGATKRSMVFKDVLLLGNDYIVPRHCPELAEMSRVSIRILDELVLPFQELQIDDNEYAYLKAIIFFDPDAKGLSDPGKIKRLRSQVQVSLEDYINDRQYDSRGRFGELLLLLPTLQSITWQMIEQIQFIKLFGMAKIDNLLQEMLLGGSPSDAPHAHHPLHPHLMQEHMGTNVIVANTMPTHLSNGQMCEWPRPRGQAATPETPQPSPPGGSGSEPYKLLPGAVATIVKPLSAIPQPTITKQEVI

Row | SMILES | outcome
46 | OC(CCl)CCl | inactive
47 | OCCNCCO | inactive
48 | CC[C@H](C)C(=O)O[C@H]1C[C@H](O)C=C2C=C[C@H](C)[C@H](CC[C@@H](O)C[C@@H](O)CC(=O)O)[C@H]21 | inactive
49 | c1ccc(C(O[C@@H]2CCCN(CCc3ccc4c(c3)OCO4)C2)c2ccccc2)cc1 | inactive
50 | OCc1c[nH]c2ccccc12 | inactive
51 | Cc1nccn1-c1ccc(Sc2cccc(C3(C(N)=O)CCOCC3)c2)cc1 | inactive
52 | CC(C)C(=O)Nc1ccc([N+](=O)[O-])c(C(F)(F)F)c1 | inactive
53 | COCc1nnc(-c2ccc[n+]([O-])c2)n1-c1c(Cl)c(Cl)cc2[nH]c(=O)c(=O)[nH]c12 | inactive
54 | CCc1cccc(CC)c1N | inactive
55 | CCn1nc(C)c2c1C(=O)NCC(c1ccc(O)cc1)=N2 | inactive
56 | Cc1ncc([C@@H](CCCCCCc2ccc3c(n2)NCCC3)CC(=O)O)cn1 | inactive
57 | CCCc1ccccc1 | inactive
58 | NC(=O)NN=Cc1ccc([N+](=O)[O-])o1 | inactive
59 | O=C(O)c1ccc2c(c1)nc(C(=O)NC1CCN(C3CC3)CC1)n2Cc1cc(-c2ccc(Cl)s2)on1 | inactive

system: not listed separately; assay: ATG_M_06_TRANS: Attagene TRANS-FACTORIAL HepG2 Assay for M06 Transcription Factor (Internal Marker) (AID 2282983); conditions: HepG2 Attagene TRANS M06 internal marker reporter
Procedure, shortened: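 HepG2 cells transiently transfected with multiplexed GAL4-UAS reporter transcription units; after 24 h compound exposure, reporter mRNA measured by RT-PCR, FAM-labelled primer extension, HpaI digestion and capillary electrophoresis. Gain-of-signal fitted versus DMSO baseline; background control readout.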

Row | SMILES | outcome
60 | OC(CCl)CCl | inactive
61 | CCCCCCCCN(C)C | inactive
62 | CCCC(CCC)C(=O)O | inactive
63 | OCCNCCO | inactive
64 | CC[C@H](C)C(=O)O[C@H]1C[C@H](O)C=C2C=C[C@H](C)[C@H](CC[C@@H](O)C[C@@H](O)CC(=O)O)[C@H]21 | inactive
65 | CC(C)CCCCCCOC(=O)C1CCCCC1C(=O)OCCCCCCC(C)C (configuration not stated) | inactive
66 | c1ccc(C(O[C@@H]2CCCN(CCc3ccc4c(c3)OCO4)C2)c2ccccc2)cc1 | inactive
67 | NNC(=O)c1ccncc1 | inactive
68 | O=c1[nH]cnc2c1ncn2[C@H]1CC[C@@H](CO)O1 | inactive
69 | OCc1c[nH]c2ccccc12 | inactive
70 | Cc1nccn1-c1ccc(Sc2cccc(C3(C(N)=O)CCOCC3)c2)cc1 | inactive
71 | CC(C)C(=O)Nc1ccc([N+](=O)[O-])c(C(F)(F)F)c1 | inactive
72 | CCCCCOC(C)=O | inactive
73 | COCc1nnc(-c2ccc[n+]([O-])c2)n1-c1c(Cl)c(Cl)cc2[nH]c(=O)c(=O)[nH]c12 | inactive
74 | CCc1cccc(CC)c1N | inactive
75 | CCn1nc(C)c2c1C(=O)NCC(c1ccc(O)cc1)=N2 | inactive
76 | FC(F)C(F)(F)COCC1CO1 (configuration not stated) | inactive
77 | CCCc1ccccc1 | inactive
78 | NC(=O)NN=Cc1ccc([N+](=O)[O-])o1 | inactive
79 | O=C1CN(N=Cc2ccc([N+](=O)[O-])o2)C(=O)N1 | inactive
80 | OCCOCCOCCO | inactive
81 | O=C(O)c1ccc2c(c1)nc(C(=O)NC1CCN(C3CC3)CC1)n2Cc1cc(-c2ccc(Cl)s2)on1 | inactive
82 | CCCCC(CC)C(=O)OCCOCCOCCOC(=O)C(CC)CCCC (configuration not stated) | inactive
